# Source: PubChem BioAssay (NCATS)
# Results filed as inconclusive are left out. Calls of active or inactive are those of the source. Calls come from the whole dose curve; as a rule, active = well fitted cell-killing curve with a large enough effect; inconclusive = small, poorly fitted or top-dose-only effect; inactive = no such curve, though single readings can be large or run the other way. Peptide text beside a SMILES is read from it.
# Experiment: Cell Viability - LYMP2-001 (AID 921); note: nearly all actives have a fitted effect of over 70% in size;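 for activity change, negative = cytotoxic: 0% = DMSO only and full inhibition = tetraoctylammonium bromide control wells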
# Details: LYMP2-001 lymphoblastoid cell viability; series mostly up to 92.2 µM; activity change, negative = cytotoxic: at the top concentration
# Description: NIH Chemical Genomics Center [NCGC]
# NIH Molecular Libraries Screening Centers Network [MLSCN]
# National Institutes of Environmental Health Sciences [NIEHS]
# National Toxicology Program [NTP]
# We have developed a 1536-well cell-based assay for quantitative high throughput screening (qHTS) against a number of cell lines to determine in vitro cytotoxicity of small molecules. This particular assay uses a human lymphoblastoid cell line (LYMP2-001) purchased from Coriell Institute for Medical Research.
# NCGC Assay Protocol Summary:
# The CellTiter-Glo luminescent cell viability assay (Promega) is a homogeneous method to measure the number of viable cells in culture. The end point readout of this assay is based on quantitation of intracellular ATP, an indicator of metabolic activity, using the luciferase reaction. Luciferase catalyzes the oxidation of beetle Luciferin to oxyluciferin and light in the presence of ATP. The luminescent signal is proportional to amount of ATP present.
# Using the CellTiter-Glo luminescent cell viability assay, the amount of cellular ATP was measured in the lymphoblastoid cell line with complete culture medium following compound treatment for 24 hours. The assay was performed in opaque white Kalypsys 1536-well plates. In the screen, tetraoctylammonium bromide was used as positive control. Library compounds were measured for their ability to cause acute toxicity in the cell line, as reflected by a decrease in intracellular ATP levels, in a concentration-dependent manner. […] AC50 values were determined from concentration-response data modeled with the standard Hill equation.
# qHTS protocol for CellTiter Glo lymphoblastoid cellular assay
# [Step] [Parameter] [Value] [Description]
# 1. Reagent; 5 uL; 2500 lymphoblastoid cells/well
# 2. Time; 5 hr; 37 C incubation
# 4. Controls; 23 nL; Tetraoctylammonium bromide 6.4pM to 92 uM
# 5. Time; 24 hr; 37 C incubation
# 6. Reagent; 5 uL; CellTiter Glo reagent
# 7. Time; 30 min; Room Temperature
# 8. Detection; Luminescence; Viewlux plate reader
# Keywords: cell viability, cytotoxicity, lymphoblastoid cell line, luminescence, NTPHTS, NTPHTS_NCGC, NIEHS, DSSTox, MLSMR, MLSCN, NIH Roadmap, qHTS, NCGC
# Potency is the fitted concentration of half-maximal effect.
Structure (SMILES),Potency,"activity change, negative = cytotoxic"
CN(C)c1ccc2nc3ccc(=[N+](C)C)cc-3sc2c1,10 µM (active),
CCCc1cc(=O)[nH]c(=S)[nH]1,,0.688% (inactive)
CS(=O)(=O)OCCCCOS(C)(=O)=O,inactive,
CCc1nc(N)nc(N)c1-c1ccc(Cl)cc1,,-12.5% (inactive)
Cc1ccc(C)c(OCCCC(C)(C)C(=O)O)c1,,-12.9% (inactive)
c1ccc2[nH]c(-c3cscn3)nc2c1,,-26.5% (inactive)
NS(=O)(=O)c1cc(C(=O)O)c(NCc2ccco2)cc1Cl,,-19.1% (inactive)
CC(=O)Nc1ccc(O)cc1,,-18.8% (inactive)
COc1c2occc2cc2ccc(=O)oc12,,-7.67% (inactive)
COC(=O)[C@H](Cc1ccccc1)NC(=O)[C@@H](N)CC(=O)O (H-Asp-Phe-OMe),,-10.7% (inactive)
